Most compounds without a hit are left out; they make up all but 4.1% or so of the library.
hgDAF-12 ag: H. glycines DAF-12 receptor agonists, primary screen, cell-based, luminescence, HEK293, GAL4 fusion, UAS-luciferase; Nuclear hormone receptor DAF-12 (Heterodera glycines), GAL4 fusion; HEK293 GAL4-hgDAF12 UAS-luciferase reporter, agonist luminescence; normalized to butyrate control; activation, % at 6.8 µM; 1.8% of 370,000 active;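 active = activation above a cutoff set at the mean of all screened compounds plus 3 SD, cut at about 10% in these data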;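 also: 0% = DMSO wells and 100% = sodium butyrate wells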
DAX1 inh-1: DAX1 (NR0B1) inhibitors, primary screen, cell-based, HEK293, Gal4-DAX1, luciferase luminescence; Nuclear receptor subfamily 0 group B member 1 (Homo sapiens), P51843; HEK293 Gal4-DAX1 luciferase reporter; inhibition, % at 6.75 µM; 0.99% of 340,000 active;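 active = inhibition above the mean over all tested compounds plus 3 SD, cut at about 4.2% in these data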;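 also: 0% = DAX1-transfected cells with DMSO and 100% = empty-vector control cells with DMSO; inhibition shows as a rise in luminescence from relieved DAX1 repression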
Target sequence (P51843 207-470 limits assumed): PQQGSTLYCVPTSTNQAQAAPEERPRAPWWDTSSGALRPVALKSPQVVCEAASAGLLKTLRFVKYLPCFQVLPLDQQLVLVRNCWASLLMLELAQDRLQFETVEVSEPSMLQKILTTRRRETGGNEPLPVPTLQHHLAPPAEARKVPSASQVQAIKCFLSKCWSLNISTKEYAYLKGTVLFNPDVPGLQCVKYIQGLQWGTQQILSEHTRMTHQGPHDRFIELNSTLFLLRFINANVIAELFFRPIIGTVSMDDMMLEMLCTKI
ssDAF-12 act: S. stercoralis DAF-12 nuclear receptor activators, primary screen, cell-based, luminescence, HEK293, GRIP1 co-expression, lit1-tk-luc. Nuclear hormone receptor DAF-12 (Strongyloides stercoralis). HEK293 ssDAF-12/GRIP1 lit1-tk-luc reporter; % of 3 µM dafachronic acid response. activation, % at 6.8 µM. 1% of 370,000 active;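 active = activation above the mean over all tested compounds plus 3 SD, cut at about 0.9% in these data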;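 also: 0% = DMSO-only wells and 100% = 3 µM delta7-dafachronic acid wells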
hcDAF12 agonist: H. contortus DAF-12 nuclear receptor activators, primary screen, cell-based, luminescence, HEK293, lit1-tk-luc reporter. activation, % at 6.8 µM. HEK293 hcDAF-12 lit1-tk-luc reporter; 0% DMSO, 100% Δ7-dafachronic acid. 1.4% of 370,000 active;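 active = activation above the mean of all tested compounds plus 3 SD, cut at about 5.5% in these data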;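 also: 100% = response to 3 µM Δ7-dafachronic acid high control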
DAX1 inh-2: DAX1 (NR0B1) inhibitors on StAR promoter, primary screen, cell-based, luminescence, SF-1 (NR5A1), full-length DAX-1. HEK293T StAR-luciferase reporter, SF-1/DAX-1 repression relief. inhibition, % at 6.8 µM. 1.1% of 370,000 active. AID 652010, 2013;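 active = inhibition above the mean over all tested compounds plus 3 SD, cut at about 3.6% in these data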;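 also: 0% = DAX-1 cells with DMSO and 100% = cells lacking DAX-1 with DMSO; higher inhibition means more luminescence from relief of DAX-1 repression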
hgDAF12 ag: H. glycines DAF-12 receptor agonists, confirmation, cell-based, luminescence, HEK293, GAL4-LBD fusion; shares compounds with hgDAF-12 ag; HEK293 GAL4-hgDAF12 luciferase reporter, agonist mode; percent of butyrate response; activation, % at 6.8 µM; 80% of 3,300 active; AID 743050, 2013;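 active = mean activation over triplicate wells above the hit cutoff derived from the earlier primary screen, cut at about 11% in these data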;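 also: 0% = DMSO low control and 100% = 2 mM sodium butyrate high control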
LXRb DAF12 ctr: LXR agonists, Gal4 luciferase reporter, confirmation, counter-screen for hgDAF-12 agonist project, cell-based, luminescence, HEK293, H. glycines campaign; shares compounds with hgDAF-12 ag; 24 h; activation, % at 6.8 µM; 3,300 tested, under 10 active; AID 743051, 2013;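 active = mean activation of the triplicate above a set limit carried over from the primary screen, none filed active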
Numbers without * were called inactive; x = no result shown.

SMILES | hgDAF-12 ag | DAX1 inh-1 | ssDAF-12 act | hcDAF12 agonist | DAX1 inh-2 | hgDAF12 ag | LXRb DAF12 ctr
COc1cc(/C=C/c2ccc3cccc(O)c3n2)cc(Cl)c1OC | 14* | 1 | 0 | 2 | 0 | 17* | 1
Cc1cccc(NC(=O)Nc2nc3ncccn3c2-c2ccc(F)cc2)c1 | -1 | x | 0 | -1 | -1 | x | x
CCOC(=O)C(Cc1c[nH]c2ccccc12)NC(=O)c1ccccc1Br (configuration not stated) | 14* | 1 | -1 | 3 | 0 | 5 | 0
Cc1nc(C(C)NC(=O)CCc2nnc(CCCc3ccccc3)o2)c(C)s1 (configuration not stated) | 13* | 0 | 0 | 2 | 1 | 10 | 0
Cc1ccc2nc(-c3cccc(Cl)c3)c(Cc3ccsc3)n2c1 | 16* | x | 1 | 2 | 2 | 8 | 0
O=C(Cc1ccc([N+](=O)[O-])cc1)NCC1CCCO1 (configuration not stated) | -5 | -1 | -2 | 0 | 0 | x | x
CC1(C(=O)O)CCCN1C(=O)c1cccc2ccccc12 (configuration not stated) | 3 | x | -1 | -1 | 2 | x | x
Cc1cccc(Nc2nc3ccccc3s2)c1C | 21* | 1 | 1.3* | 5 | 3 | 20* | 1
Cc1ccccc1-c1cnn(-c2cccc([N+](=O)[O-])c2)c1N | 3 | 0 | -1 | -1 | 0 | x | x
CCn1c(=N)n(CC(=O)c2ccc(OC)cc2)c2ccccc21 | 0 | 0 | -1 | 2 | 1 | x | x
CSc1nsc(SCC(=O)Nc2ccc(C(C)=O)cc2)n1 | 14* | 3 | 1.0* | 12* | 2 | 21* | 1
COC(=O)CCc1c(COC(C)=O)[nH]c(C(=O)OCc2ccccc2)c1C | -2 | -1 | -1 | 0 | 0 | x | x
CCOc1cc(N2CCOCC2)c(OCC)cc1NC(=O)COC(=O)CCOc1ccc(C(C)(C)C)cc1 | 0 | 0 | -1 | 0 | -1 | x | x
COc1ccc(-c2ccc3c(n2)CCCN3S(=O)(=O)c2ccccc2)cc1 | -4 | x | -2 | 1 | -2 | x | x
CCCn1c(C)cs/c1=N\C(=S)Nc1ccccc1 | -1 | 0 | -1 | 1 | 0 | x | x
C=CCc1cccc(CNc2nc3ccccc3n2CC)c1O | 3 | 0 | -1 | -1 | -1 | x | x
CCNC1CCS(=O)(=O)C1 (configuration not stated) | -2 | 4 | 0 | -1 | 0 | x | x
CCOC(=O)Nc1ccc2nc(-c3cscn3)[nH]c2c1 | 16* | 0 | 0 | 3 | -1 | 14* | 0
O=C(/C=C/c1cccc([N+](=O)[O-])c1)N1CCN(C(=O)c2ccco2)CC1 | 1 | -2 | -2 | -1 | 0 | x | x
COc1ccc(/C=C/C(=O)c2ccc3c(c2)OCO3)c(OC)c1 | 24* | 3 | 0 | 4 | 3 | 17* | 1
CC(=O)NC(C)(c1ccccc1)c1nc(-c2cccc(F)c2)cs1 (configuration not stated) | -2 | x | -1 | -2 | 0 | x | x
Cc1cc(NO)nc(-c2ccc(Br)cc2)n1 | 13* | 2 | 0 | 4 | 0 | 19* | 1
CCCNC(=O)c1oc2ccc3c(c2c1C)C(=O)CC(C)(C)O3 | 16* | 0 | 0 | 3 | 3 | 13* | 1
CC(C)(C)C(=O)Nc1nc2ccc(S(C)(=O)=O)cc2s1 | 14* | 3 | -1 | 3 | 0 | 13* | 0
